Results on six compounds are retold here after ChEMBL document CHEMBL2218924, “A broad activity screen in support of a chemogenomic map for kinase signalling research and drug discovery” (Biochem J, 2013).

In assay [1] the target is ALK tyrosine kinase receptor (Homo sapiens) (UniProt Q9UM73). Particulars: at 10 µM.
Assay [2] deals with T1, Activin receptor type-1B (Homo sapiens) (UniProt P36896).
T1 sequence (whole entry): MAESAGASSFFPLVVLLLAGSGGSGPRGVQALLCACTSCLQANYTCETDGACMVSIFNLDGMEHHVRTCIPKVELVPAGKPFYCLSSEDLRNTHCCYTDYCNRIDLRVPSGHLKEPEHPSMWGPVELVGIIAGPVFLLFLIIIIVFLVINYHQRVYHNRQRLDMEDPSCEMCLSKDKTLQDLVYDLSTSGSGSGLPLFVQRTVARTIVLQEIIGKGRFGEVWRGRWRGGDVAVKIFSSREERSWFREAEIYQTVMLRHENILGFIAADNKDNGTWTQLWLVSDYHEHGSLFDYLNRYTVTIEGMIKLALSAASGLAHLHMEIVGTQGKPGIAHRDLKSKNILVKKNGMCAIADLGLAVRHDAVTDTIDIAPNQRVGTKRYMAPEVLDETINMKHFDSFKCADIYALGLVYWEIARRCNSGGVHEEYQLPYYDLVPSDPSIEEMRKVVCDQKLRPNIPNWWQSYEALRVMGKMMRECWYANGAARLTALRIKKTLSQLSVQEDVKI
The note with it: at 1 µM.

Assay [3] addresses T1, Activin receptor type-1B (Homo sapiens). Particulars: at 10 µM.
The target of assay [4] is T2, AMP-activated protein kinase (AMPK) alpha-1/beta-1/gamma-1 (Homo sapiens) (UniProt P54619+Q9Y478+Q13131). Particulars: at 1 µM.
T2 sequence (P54619 whole entry): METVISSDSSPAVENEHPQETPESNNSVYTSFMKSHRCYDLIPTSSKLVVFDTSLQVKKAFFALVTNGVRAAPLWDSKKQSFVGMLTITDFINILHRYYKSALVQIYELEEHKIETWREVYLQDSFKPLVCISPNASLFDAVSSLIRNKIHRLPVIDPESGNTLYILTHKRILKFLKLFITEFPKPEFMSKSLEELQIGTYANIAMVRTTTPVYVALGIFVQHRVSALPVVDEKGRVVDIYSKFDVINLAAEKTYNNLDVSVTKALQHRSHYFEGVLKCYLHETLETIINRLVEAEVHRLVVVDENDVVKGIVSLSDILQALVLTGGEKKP
T2 sequence (Q13131 whole entry partner): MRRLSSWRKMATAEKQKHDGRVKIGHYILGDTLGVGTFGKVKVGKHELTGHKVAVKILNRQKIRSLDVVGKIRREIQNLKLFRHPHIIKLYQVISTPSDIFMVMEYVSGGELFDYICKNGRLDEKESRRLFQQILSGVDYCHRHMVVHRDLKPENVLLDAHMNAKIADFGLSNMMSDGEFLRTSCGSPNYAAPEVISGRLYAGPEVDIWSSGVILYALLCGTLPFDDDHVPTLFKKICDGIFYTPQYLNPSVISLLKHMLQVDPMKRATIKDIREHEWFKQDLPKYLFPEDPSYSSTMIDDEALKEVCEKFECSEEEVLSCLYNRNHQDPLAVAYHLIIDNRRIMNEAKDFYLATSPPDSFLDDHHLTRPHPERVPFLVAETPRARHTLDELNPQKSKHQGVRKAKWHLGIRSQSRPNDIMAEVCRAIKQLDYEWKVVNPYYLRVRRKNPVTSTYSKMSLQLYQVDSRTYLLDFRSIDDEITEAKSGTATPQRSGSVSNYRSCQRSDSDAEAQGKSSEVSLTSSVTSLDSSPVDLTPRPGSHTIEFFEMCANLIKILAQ
T2 sequence (Q9Y478 2-270 partner limits assumed): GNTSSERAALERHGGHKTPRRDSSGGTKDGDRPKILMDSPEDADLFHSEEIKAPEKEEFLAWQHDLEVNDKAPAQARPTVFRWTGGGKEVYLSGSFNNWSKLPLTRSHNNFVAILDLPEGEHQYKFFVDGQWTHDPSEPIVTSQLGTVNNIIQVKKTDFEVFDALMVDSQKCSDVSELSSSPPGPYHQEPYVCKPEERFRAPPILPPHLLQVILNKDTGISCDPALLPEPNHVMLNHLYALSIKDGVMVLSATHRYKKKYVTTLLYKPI
Assay [5] concerns the target T2, AMP-activated protein kinase (AMPK) alpha-1/beta-1/gamma-1 (Homo sapiens). Particulars: at 10 µM.
Assay [6] has as its target T3, AMP-activated protein kinase, AMPK (Homo sapiens) (UniProt P54646+O43741+P54619+Q9UGJ0+Q9Y478+Q13131+Q9UGI9). Particulars: at 1 µM.
For assay [7], the target named is T3, AMP-activated protein kinase, AMPK (Homo sapiens). Particulars: at 10 µM.
The target of assay [8] is T4, NUAK family SNF1-like kinase 1 (Homo sapiens) (UniProt O60285).
T4 sequence (whole entry): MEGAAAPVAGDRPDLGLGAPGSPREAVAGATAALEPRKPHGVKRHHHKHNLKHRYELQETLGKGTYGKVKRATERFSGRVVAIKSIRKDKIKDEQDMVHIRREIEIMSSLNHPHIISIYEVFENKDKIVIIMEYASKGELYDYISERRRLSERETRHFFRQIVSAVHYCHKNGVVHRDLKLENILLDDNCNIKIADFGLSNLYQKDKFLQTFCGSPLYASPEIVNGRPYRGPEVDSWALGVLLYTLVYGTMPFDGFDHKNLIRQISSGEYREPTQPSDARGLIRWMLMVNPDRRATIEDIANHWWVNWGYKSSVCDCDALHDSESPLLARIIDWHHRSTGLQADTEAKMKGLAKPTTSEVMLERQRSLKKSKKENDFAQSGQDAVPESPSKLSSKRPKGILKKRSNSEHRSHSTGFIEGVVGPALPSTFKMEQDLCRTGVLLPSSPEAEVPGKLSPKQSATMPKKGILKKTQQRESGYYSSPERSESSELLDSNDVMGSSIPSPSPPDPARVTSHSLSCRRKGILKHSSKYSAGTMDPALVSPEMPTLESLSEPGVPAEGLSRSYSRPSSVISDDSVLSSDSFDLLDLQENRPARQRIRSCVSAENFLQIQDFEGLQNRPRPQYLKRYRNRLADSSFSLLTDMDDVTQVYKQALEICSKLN
Particulars: at 1 µM.

Assay [9] has as its target T4, NUAK family SNF1-like kinase 1 (Homo sapiens). The note with it: at 10 µM.
Assay [10] has as its target T5, Mitogen-activated protein kinase kinase kinase 5 (Homo sapiens) (UniProt Q99683).
T5 sequence (whole entry): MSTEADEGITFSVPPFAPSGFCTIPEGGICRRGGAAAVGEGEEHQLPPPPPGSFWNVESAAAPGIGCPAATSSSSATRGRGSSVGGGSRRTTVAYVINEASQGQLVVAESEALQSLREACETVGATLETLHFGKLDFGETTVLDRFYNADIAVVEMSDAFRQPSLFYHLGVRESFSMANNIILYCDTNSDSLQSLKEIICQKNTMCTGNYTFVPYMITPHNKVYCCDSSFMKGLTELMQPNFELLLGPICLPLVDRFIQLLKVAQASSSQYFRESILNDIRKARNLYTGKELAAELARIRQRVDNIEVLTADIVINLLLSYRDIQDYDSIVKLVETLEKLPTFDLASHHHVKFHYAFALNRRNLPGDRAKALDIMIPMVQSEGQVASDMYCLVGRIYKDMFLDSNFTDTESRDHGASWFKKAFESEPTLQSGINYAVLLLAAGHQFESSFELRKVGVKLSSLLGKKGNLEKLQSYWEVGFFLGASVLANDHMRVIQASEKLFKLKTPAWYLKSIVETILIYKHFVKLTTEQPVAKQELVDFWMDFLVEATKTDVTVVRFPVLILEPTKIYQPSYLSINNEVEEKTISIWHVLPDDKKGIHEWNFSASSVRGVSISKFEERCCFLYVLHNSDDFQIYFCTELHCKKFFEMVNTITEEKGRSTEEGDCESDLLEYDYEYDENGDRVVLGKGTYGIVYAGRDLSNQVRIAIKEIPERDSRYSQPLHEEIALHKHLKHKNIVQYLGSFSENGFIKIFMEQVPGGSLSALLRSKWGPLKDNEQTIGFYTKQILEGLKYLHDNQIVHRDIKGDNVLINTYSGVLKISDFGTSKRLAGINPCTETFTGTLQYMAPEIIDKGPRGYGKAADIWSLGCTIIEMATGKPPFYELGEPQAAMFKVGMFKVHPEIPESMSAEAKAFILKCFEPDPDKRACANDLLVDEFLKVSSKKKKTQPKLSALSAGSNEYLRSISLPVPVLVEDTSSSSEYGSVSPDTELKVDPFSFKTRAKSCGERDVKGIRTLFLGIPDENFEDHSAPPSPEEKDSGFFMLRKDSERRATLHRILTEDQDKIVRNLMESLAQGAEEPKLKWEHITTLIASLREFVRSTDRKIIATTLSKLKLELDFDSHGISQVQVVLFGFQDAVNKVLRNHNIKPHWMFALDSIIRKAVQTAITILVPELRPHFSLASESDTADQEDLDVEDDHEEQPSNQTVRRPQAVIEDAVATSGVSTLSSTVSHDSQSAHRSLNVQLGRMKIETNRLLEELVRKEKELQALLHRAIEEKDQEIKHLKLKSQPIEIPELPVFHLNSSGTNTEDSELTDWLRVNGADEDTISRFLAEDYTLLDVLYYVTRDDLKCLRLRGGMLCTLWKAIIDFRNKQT
Particulars: at 1 µM.

The target of assay [11] is Platelet-derived growth factor receptor alpha (Homo sapiens) (UniProt P16234). The note with it: at 1 µM.
Platelet-derived growth factor receptor alpha (Homo sapiens), sequence (P16234 whole entry): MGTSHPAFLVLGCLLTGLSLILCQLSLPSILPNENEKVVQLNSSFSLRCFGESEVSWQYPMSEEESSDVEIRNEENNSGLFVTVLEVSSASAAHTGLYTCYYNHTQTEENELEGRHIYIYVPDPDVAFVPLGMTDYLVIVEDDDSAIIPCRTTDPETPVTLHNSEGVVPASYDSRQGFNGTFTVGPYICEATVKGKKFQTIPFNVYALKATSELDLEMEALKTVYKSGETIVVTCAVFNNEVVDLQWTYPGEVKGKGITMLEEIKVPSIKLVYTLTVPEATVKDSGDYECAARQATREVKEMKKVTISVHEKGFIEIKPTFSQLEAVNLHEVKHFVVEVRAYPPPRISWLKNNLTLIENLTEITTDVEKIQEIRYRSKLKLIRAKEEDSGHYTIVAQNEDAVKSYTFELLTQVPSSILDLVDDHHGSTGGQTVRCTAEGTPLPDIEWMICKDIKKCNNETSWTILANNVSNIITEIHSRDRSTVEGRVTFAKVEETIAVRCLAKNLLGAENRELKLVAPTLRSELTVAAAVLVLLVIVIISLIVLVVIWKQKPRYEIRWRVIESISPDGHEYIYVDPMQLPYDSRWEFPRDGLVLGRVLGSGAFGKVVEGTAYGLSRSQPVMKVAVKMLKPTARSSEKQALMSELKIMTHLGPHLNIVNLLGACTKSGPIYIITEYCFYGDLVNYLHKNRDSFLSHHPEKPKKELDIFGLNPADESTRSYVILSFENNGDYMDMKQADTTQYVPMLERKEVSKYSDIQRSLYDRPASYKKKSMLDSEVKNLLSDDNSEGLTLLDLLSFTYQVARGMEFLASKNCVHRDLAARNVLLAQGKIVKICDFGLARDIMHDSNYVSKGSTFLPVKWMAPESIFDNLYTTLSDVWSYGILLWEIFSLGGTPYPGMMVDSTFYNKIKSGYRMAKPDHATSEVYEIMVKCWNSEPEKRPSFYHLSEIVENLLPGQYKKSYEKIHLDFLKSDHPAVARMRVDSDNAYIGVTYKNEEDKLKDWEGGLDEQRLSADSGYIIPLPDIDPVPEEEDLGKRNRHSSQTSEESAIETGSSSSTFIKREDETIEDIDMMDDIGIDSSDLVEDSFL
Assay [12] addresses Platelet-derived growth factor receptor beta (Homo sapiens) (UniProt P09619). Particulars: at 1 µM.
Assay [13] has the same target. The note with it: at 10 µM.
The target of assay [14] is T6, 3-phosphoinositide-dependent protein kinase 1 (Homo sapiens) (UniProt O15530).
T6 sequence (whole entry): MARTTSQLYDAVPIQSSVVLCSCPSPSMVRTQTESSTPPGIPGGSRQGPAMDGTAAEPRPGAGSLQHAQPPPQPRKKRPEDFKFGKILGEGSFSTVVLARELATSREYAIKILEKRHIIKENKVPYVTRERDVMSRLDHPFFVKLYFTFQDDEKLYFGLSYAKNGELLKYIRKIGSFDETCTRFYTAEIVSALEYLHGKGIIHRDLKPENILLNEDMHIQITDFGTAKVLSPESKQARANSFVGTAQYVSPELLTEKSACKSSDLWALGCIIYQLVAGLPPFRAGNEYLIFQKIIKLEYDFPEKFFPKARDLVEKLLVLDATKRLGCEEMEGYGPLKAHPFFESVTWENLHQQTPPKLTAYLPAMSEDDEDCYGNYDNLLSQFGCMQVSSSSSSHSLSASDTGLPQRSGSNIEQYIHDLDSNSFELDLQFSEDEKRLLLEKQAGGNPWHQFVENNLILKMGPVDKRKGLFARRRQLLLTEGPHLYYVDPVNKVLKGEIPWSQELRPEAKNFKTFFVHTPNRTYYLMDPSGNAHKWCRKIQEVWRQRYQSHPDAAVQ
Particulars: at 1 µM.

In assay [15] the target is T6, 3-phosphoinositide-dependent protein kinase 1 (Homo sapiens). Particulars: at 10 µM.
For assay [16], the target named is cAMP-dependent protein kinase catalytic subunit alpha (Homo sapiens) (UniProt P17612). Particulars: at 1 µM.
For assay [17] the target is unchanged. The note with it: at 10 µM.
For assay [18], the target named is RAC-gamma serine/threonine-protein kinase (Homo sapiens) (UniProt Q9Y243). The note with it: at 1 µM.
RAC-gamma serine/threonine-protein kinase (Homo sapiens), sequence (Q9Y243 whole entry): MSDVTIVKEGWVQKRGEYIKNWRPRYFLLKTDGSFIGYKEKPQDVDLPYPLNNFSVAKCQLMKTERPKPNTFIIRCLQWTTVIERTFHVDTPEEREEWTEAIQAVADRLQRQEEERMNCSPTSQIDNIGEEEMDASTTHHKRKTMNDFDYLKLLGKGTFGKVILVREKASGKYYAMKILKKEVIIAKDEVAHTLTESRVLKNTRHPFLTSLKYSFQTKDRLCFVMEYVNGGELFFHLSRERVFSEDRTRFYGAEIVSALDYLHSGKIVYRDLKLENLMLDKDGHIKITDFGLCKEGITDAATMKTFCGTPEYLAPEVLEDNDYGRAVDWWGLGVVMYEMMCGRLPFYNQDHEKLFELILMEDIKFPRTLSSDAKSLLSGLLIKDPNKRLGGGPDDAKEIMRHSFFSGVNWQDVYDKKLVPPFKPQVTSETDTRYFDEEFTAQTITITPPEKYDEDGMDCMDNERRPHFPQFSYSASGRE
Assay [19] has the same target. Particulars: at 10 µM.
Assay [20] addresses Platelet-derived growth factor receptor alpha (Homo sapiens) (UniProt P16234). The note with it: at 10 µM.

ALK tyrosine kinase receptor (Homo sapiens), sequence (Q9UM73 19-1620 limits assumed): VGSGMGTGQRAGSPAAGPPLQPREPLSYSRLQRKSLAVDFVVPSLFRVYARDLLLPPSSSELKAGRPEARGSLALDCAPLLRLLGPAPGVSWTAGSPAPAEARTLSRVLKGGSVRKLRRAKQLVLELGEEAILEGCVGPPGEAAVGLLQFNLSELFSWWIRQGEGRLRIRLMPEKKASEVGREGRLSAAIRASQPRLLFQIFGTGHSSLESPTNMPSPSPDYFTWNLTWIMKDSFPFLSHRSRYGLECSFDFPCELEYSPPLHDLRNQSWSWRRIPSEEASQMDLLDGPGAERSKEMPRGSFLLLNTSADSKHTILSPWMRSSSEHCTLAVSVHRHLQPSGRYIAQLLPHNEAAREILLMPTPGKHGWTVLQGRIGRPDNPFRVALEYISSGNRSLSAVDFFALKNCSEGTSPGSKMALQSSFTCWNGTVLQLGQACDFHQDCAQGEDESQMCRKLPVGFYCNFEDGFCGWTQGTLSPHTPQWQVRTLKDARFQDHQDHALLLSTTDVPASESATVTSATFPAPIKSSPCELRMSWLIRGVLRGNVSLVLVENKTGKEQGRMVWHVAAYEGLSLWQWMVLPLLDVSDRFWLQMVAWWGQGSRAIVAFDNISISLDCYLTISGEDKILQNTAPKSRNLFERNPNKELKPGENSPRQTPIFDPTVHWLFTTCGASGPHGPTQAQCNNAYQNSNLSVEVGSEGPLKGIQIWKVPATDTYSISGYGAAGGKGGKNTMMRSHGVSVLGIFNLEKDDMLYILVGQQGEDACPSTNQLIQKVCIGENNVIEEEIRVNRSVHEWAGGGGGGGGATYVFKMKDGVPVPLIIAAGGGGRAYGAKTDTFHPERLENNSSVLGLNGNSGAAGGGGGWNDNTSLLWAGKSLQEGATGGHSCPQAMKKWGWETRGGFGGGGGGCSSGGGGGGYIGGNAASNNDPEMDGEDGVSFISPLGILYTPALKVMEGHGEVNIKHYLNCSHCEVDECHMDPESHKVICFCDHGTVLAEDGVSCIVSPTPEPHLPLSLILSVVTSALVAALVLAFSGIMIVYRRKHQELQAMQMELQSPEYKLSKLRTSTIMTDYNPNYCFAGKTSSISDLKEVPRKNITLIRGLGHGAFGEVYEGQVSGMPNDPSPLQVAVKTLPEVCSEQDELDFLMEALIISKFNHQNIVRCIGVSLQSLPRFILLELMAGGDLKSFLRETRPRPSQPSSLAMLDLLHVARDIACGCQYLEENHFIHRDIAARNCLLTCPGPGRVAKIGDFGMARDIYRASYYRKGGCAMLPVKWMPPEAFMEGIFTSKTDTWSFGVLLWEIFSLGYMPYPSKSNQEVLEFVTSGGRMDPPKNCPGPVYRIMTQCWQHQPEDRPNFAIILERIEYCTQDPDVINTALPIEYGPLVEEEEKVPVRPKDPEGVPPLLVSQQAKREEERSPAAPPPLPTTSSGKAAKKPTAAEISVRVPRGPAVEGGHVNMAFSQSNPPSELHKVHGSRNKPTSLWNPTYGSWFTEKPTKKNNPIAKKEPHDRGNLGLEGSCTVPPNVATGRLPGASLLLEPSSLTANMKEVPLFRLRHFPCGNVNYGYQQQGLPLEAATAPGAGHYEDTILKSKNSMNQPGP

Consider `O=C(CCCc1ccc(-c2ccccc2F)cc1)Nc1ccc(O)cc1`, for which the residual activity in [1] is 44%; in [2], 111%; in [3], 94%; in assay [4], 106%; in [5], 89%; in assay [6], 106%. In addition, the residual activity in [7] was found to be 99%; in [8], 96%; in assay [9], 78%; in assay [10], 99%; in assay [11], 103%; in assay [12], 102%. In addition, the residual activity in [13] is 125%; in [14], 105%; in assay [15] it was 90%; in [16] it was 107%; in assay [17], 128%; in assay [18], 109%. In addition, the residual activity in assay [19] was found to be 87%.
Consider `CC(C)(C)n1nc(Cc2cccc3ccccc23)c2c(N)ncnc21`, for which the residual activity in assay [1] was found to be 49%; in assay [2], 129%; in assay [3], 60%; in [4], 103%; in assay [5], 72%; in [6] it was 89%. In addition, the residual activity was 74% in assay [7]; 105% in assay [8]; 92% in [9]; 111% in assay [10]; 116% in [11]; 72% in assay [20]. Further, the residual activity in assay [12] came out at 99%; in assay [13] it was 71%; in assay [14] it was 108%; in assay [15] it was 117%; in assay [16], 34%; in assay [17], 8%. The residual activity came to 92% in assay [18] and 44% in [19].
For `Nc1ncnc2c1c(-c1ccc(Oc3ccccc3)cc1)cn2C1CCCC1`, the residual activity turned out to be 27% in assay [1]; 125% in [2]; 99% in assay [4]; 61% in assay [5]; 94% in [6]; 63% in assay [7]. Further, the residual activity came to 83% in assay [8]; 67% in [9]; 90% in assay [10]; 17% in assay [11]; 4% in assay [20]; 54% in assay [12]. Also, the residual activity came to 6% in assay [13]; 104% in [14]; 95% in [15]; 85% in [16]; 88% in [17]; 98% in assay [18]. The residual activity in [19] is 71%.
Consider `NC(=O)c1ccc(-c2nc(-c3ccc4c(c3)OCCO4)c(-c3ccccn3)[nH]2)cc1`, for which the residual activity in assay [1] was 52%; in [2], 31%; in assay [3], 0%; in assay [4], 90%; in [5], 92%; in assay [9] it was 91%. In addition, the residual activity in [10] came out at 98%; in assay [13], 75%; in assay [16], 92%; in [17], 96%; in assay [18] it was 98%; in [19] it was 94%.
In the case of `CN(C)S(=O)(=O)c1ccc2c(c1)/C(=C/c1cc3c([nH]1)CCCC3)C(=O)N2`, the residual activity in assay [1] stood at 29%; in assay [2], 111%; in assay [3] it was 56%; in assay [4] it was 43%; in [5], 29%; in assay [6], 45%. For the same compound, the residual activity in [7] was determined as 37%; in [8], 10%; in assay [9] it was 3%; in assay [11] it was 33%; in assay [20], 29%; in assay [12], 80%. The results for the residual activity in assay [13], in assay [18] and in assay [19] were 90%, 92% and 88%, respectively.
On to `COc1cc2ncnc(Nc3cccc(Cl)c3)c2cc1OC`, for which the residual activity in assay [1] was 107%; in assay [2], 105%; in [3], 101%; in assay [5] it was 67%; in assay [7], 74%; in assay [9], 52%. The residual activity in assay [10] is 103%; in [11], 104%; in assay [20] it was 87%; in assay [12], 102%; in [13], 103%; in assay [16] it was 111%. Further, the residual activity in [17] turned out to be 101%; in [18], 112%.
